# MPTP inh: blocks calcium-induced mitochondrial swelling | hit rate 1.4% among 360,000 | inhibition, % at 10 µM | isolated mouse mitochondria, Ca2+ swelling absorbance, 30 min;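 active means inhibition of 50% or more, scaled per plate between neutral and stimulator controls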;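 further: 0% = DMSO wells given calcium and 100% = 1 mM EGTA wells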
# SKKanGAS inh: blocks kanamycin growth of S. pyogenes SKKanGAS strain; BacTiter-Glo, 6 h; inhibition, % at 7.5 µM; hit rate 1.3% among 300,000; AID 1662;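 active means mean replicate score, as percent of positive control median, at least 50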;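 further: strain carries kanamycin resistance gene driven by streptokinase promoter and grows in 40 µg/ml kanamycin; loss of luminescence reflects streptokinase promoter inhibition or plain growth inhibition; 0% = median of DMSO wells and 100% = positive control at its reference dose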
# NR3A LBD binder: modulates the human NR3A ligand-binding domain | Tm shift relative to glycine control, % at 25 µM | hit rate 2.5% among 340,000 | NR3A LBD differential scanning fluorimetry, Tm shift; 0% = protein alone, 100% = glycine-bound protein | AID 1259313;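 active means melting temperature shift of at least 10% of the positive control shift, at one fixed dose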
# Mdm2 MdmX PPI: human Mdm2/MdmX binding inhibition. hit rate 3% among 330,000. O15151+Q00987. SaOS-2 split-luciferase Mdm2/MdmX complementation, luminescence. AID 485346. inhibition, % at 8 µM;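 active means inhibition of at least 50% at 8 µM in the primary screen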
# Beta apoptosis: blocks beta cell apoptosis; protection from apoptosis, % (test concentration not listed); AID 435005; hit rate 0.8% among 300,000; INS-1E cytokine-induced death, ATP luminescence, 48 h; percent of positive-control rescue, neutral wells zero;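 active means Every replicate reaches about 75%, or at least half do and their mean reaches it too, limit read from the data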;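 further: 0% = cytokine-treated negative control wells and 100% = positive control rescue; higher means more ATP so stronger rescue from cytokine killing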
# CSC inhib: cancer stem cell inhibition | cancer stem cell-like cells viability, luminescence | inhibition, % at 7.5 µM | hit rate 1.1% among 300,000 | AID 2717; in the data active means inhibition above about 75%; tested in HMLE shEcad cells
# MPTP counter: mitochondrial membrane potential, counter-screen. shares compounds with MPTP inh. isolated mitochondria, Rhodamine 123 fluorescence. inhibition, % at 10 µM. hit rate 78% among 5,000. AID 624504; in the data active means inhibition above about 22%;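 further: 0% = DMSO vehicle and 100% = positive control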
# MPTP swell DR: dose response confirmation of mitochondrial permeability transition pore inhibitors. hit rate 58% among 780. shares compounds with MPTP inh. IC50, µM. isolated mitochondria swelling, absorbance; in the data active means IC50 below about 20 µM
# MPTP cs DR: active in counter-screen for permeability transition pore inhibitors; shares compounds with MPTP inh; isolated mitochondria counterscreen, fluorescence read-out; IC50, µM; hit rate 49% among 780; in the data active means IC50 below about 80 µM
# Active calls of the source: *; x = no result shown. Compounds with a hit are over-represented: about 6.9% of the library has one in this group of screens.
SMILES,MPTP inh,SKKanGAS inh,NR3A LBD binder,Mdm2 MdmX PPI,Beta apoptosis,CSC inhib,MPTP counter,others
COC(=O)/C(=C\Nc1cccc(Cl)c1C)c1ncc(C(F)(F)F)cc1Cl,75*,-5,-2,29,7,-3,8,MPTP swell DR=19*;MPTP cs DR=>80
C=CC(=O)Nc1cccc(N(C)c2ccnc(Nc3ccc(N4CCN(C)CC4)cc3)n2)c1,102*,x,4,x,x,x,93*,
CC(C)CC(=O)NC(Nc1ccc([N+](=O)[O-])cc1)C(Cl)(Cl)Cl (centres undefined),90*,9,-5,11,-7,11,96*,
O=C(Nc1ccc(S(=O)(=O)Nc2cnc3ccccc3n2)cc1)c1ccc(F)cc1,2,3,0,0,-2,-9,x,
O=C(NCc1cccnc1)Nc1cc(Cl)cc(Cl)c1,85*,54*,-3,3,-1,1,86*,
CCOc1ccccc1OCCCC(=O)OCC(=O)Nc1cccc(Cl)c1,2,-14,-8,18,3,x,x,
C#CCN1Cc2ccccc2Oc2cc(Br)ccc2S1(=O)=O,0,x,-3,32,x,x,x,
CSc1nc(N)c2c(n1)N(C)C=NS2(=O)=O,-2,x,2,x,x,x,x,
CC[C@H](C)[C@@H](C(=O)NCCCCCCCCCCC(=O)N1CCN(C(=O)OC(C)(C)C)CC1)n1cc(CCCCCNC(=O)OC(C)(C)C)nn1,87*,x,-7,17,101*,-5,22*,
CC(=O)c1ccc(NC(=S)Nc2ccc(Br)c(Cl)c2)cc1,96*,95*,29*,-27,-5,x,100*,
CCOc1ccc(C2C=C(c3ccccc3)Nc3nnnn32)cc1 (centres undefined),4,18,2,-227,0,-6,x,
Cc1ccc(-c2csc(N3CCC[C@@H]3C(=O)NCCn3c(-c4ccncc4)nc4ccccc43)n2)cc1,1,20,-4,41,6,-8,x,
O=C(NCc1ccncc1)c1ccc(Oc2ccccc2)cc1,76*,-4,1,10,3,-6,39*,
O=C(NC(=S)Nc1cccc(C(F)(F)F)c1)c1ccc2nonc2c1,73*,0,9,12,4,11,81*,
O=C1[C@@H]2Cc3c([nH]c4ccccc34)C(c3cccc([N+](=O)[O-])c3)N2C(=O)CN1C1CCN(Cc2ccccc2)CC1 (some centres undefined),1,15,x,49,5,55,x,
CCOC(=O)c1ccc(S(=O)(=O)Nc2ccc3cn[nH]c3c2)cc1,55*,-10,-5,6,13,-4,39*,
COc1ccc(C(C(=O)NC2CCCC2)N(C(=O)c2snc(-c3ccc(F)cc3)c2N)c2ccccc2)cc1 (centres undefined),-1,12,-3,29,2,10,x,
COc1ccc(NS(=O)(=O)c2ccc(N3CCCC3)c(NC(=S)Nc3ccc(SC(F)F)cc3)c2)cc1,64*,10,12*,20,17,-3,81*,
COc1cc(C=O)ccc1OC(=O)Nc1ccccc1,0,0,-4,16,-6,-7,x,
CCCCN(C(=O)c1cc(CN2C(=O)c3ccccc3C2=O)ccc1OC)c1c(N)n(CC(C)C)c(=O)[nH]c1=O,1,x,1,x,x,x,x,
Cc1nn(C)c(C)c1CN(Cc1nc(CCC(C)C)no1)C(C)C,103*,-13,0,1,94*,-1,93*,
O=C(Nc1ccccc1)c1ccc(-c2ccccc2C(F)(F)F)o1,2,x,-3,-31,-11,9,x,
COCCn1c(=NC(=O)CSCC(=O)N2CCOCC2)sc2cc(C)ccc21,-2,4,-1,17,6,-8,x,
Cc1ccn2c(NC3CCCC3)c(-c3ccncc3)nc2c1,2,1,-2,-26,-5,-8,x,
COc1ccc(OC)c(NC(=O)CSc2nnc(-c3ccncc3)s2)c1,-2,21,-2,4,x,-1,x,
O=C(N/N=C\c1ccc(Cl)s1)c1ccc(Cn2cccn2)o1,0,-3,1,8,-4,3,x,
